Test results published in PubChem BioAssay AID1159580 (chemical genetic matrix, 2015).
Screen size: about 5,500 compounds; about 2,000 (36%) were called active. Not shown: some 18% with an inconclusive outcome. This is one part of the list. Unmarked numbers belong to inactive results. No stated cut-off is given here; in the data, active means normalized growth mostly below about 0.91 (no sharp cut-off); inconclusive means no clear call, values can overlap the other calls; inactive means mostly above about 0.92.

Assay: chemical genetic growth profiling, strain panel (AID 1159580);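 further: tested at 20 µM; growth read once vehicle control cultures reached saturation at 30 °C; 1 = growth at the plate median or of vehicle wells; lower values mean less growth of the strain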
Conditions: growth OD

Structure (SMILES): COc1ccc2cc(CCC(C)=O)ccc2c1
- normalized growth (S. cerevisiae deletion strains, locus YJR075W, strain HOC1, active compounds read low): 0.965
- normalized growth (S. cerevisiae deletion strains, locus YKL009W, strain mrt4, active compounds read low): 0.86 (active)
- normalized growth (S. cerevisiae deletion strains, locus YKL068W, active compounds read low): 0.963
- normalized growth (S. cerevisiae deletion strains, locus YKL085W, strain MDH1 (second series), active compounds read low): 0.966
- normalized growth (S. cerevisiae deletion strains, locus YKL085W, strain MDH1, active compounds read low): 0.966
- normalized growth (S. cerevisiae deletion strains, locus YKL160W, strain elf1, active compounds read low): 0.997
- normalized growth (S. cerevisiae deletion strains, locus YKL190W, strain CNB1, active compounds read low): 0.972
- normalized growth (S. cerevisiae deletion strains, locus YKR001C, strain vps1, active compounds read low): 0.932
- normalized growth (S. cerevisiae deletion strains, locus YKR026C, strain gcn3, active compounds read low): 0.984
- normalized growth (S. cerevisiae deletion strains, locus YKR091W, strain srl3, active compounds read low): 0.992
- normalized growth (S. cerevisiae deletion strains, locus YLL001W, strain dnm1, active compounds read low): 0.982
- normalized growth (S. cerevisiae deletion strains, locus YLL026W, active compounds read low): 0.991
- normalized growth (S. cerevisiae deletion strains, locus YLL041C, strain sdh2, active compounds read low): 0.996
- normalized growth (S. cerevisiae deletion strains, locus YLR027C, strain aat2, active compounds read low): 0.997
- normalized growth (S. cerevisiae deletion strains, locus YLR039C, strain RIC1, active compounds read low): 1.11
- normalized growth (S. cerevisiae deletion strains, locus YLR058C, strain SHM2, active compounds read low): 0.948
- normalized growth (S. cerevisiae deletion strains, locus YLR102C, strain apc9, active compounds read low): 0.944
- normalized growth (S. cerevisiae deletion strains, locus YLR113W, strain HOG1, active compounds read low): 0.965
- normalized growth (S. cerevisiae deletion strains, locus YLR221C, strain rsa3, active compounds read low): 0.992
- normalized growth (S. cerevisiae deletion strains, locus YLR258W, strain gsy2, active compounds read low): 0.998
- normalized growth (S. cerevisiae deletion strains, locus YLR262C, strain YPT6 (second series), active compounds read low): 1.03
- normalized growth (S. cerevisiae deletion strains, locus YLR262C, strain YPT6, active compounds read low): 1.04
- normalized growth (S. cerevisiae deletion strains, locus YLR268W, strain sec22, active compounds read low): 1.01
- normalized growth (S. cerevisiae deletion strains, locus YLR320W, strain mms22, active compounds read low): 0.971
- normalized growth (S. cerevisiae deletion strains, locus YLR330W, strain CHS5, active compounds read low): 0.951
- normalized growth (S. cerevisiae deletion strains, locus YLR342W, strain FKS1 (second series), active compounds read low): 0.885
- normalized growth (S. cerevisiae deletion strains, locus YLR342W, strain FKS1, active compounds read low): 0.993
- normalized growth (S. cerevisiae deletion strains, locus YLR357W, strain rsc2, active compounds read low): 0.992
- normalized growth (S. cerevisiae deletion strains, locus YLR370C, strain arc18, active compounds read low): 0.998
- normalized growth (S. cerevisiae deletion strains, locus YLR371W, strain rom2, active compounds read low): 0.932
- normalized growth (S. cerevisiae deletion strains, locus YLR384C, strain iki3, active compounds read low): 0.986
- normalized growth (S. cerevisiae deletion strains, locus YLR418C, strain cdc73, active compounds read low): 0.78 (active)
- normalized growth (S. cerevisiae deletion strains, locus YML016C, strain PPZ1, active compounds read low): 0.941
- normalized growth (S. cerevisiae deletion strains, locus YML032C, strain rad52, active compounds read low): 0.967
- normalized growth (S. cerevisiae deletion strains, locus YML120C, strain ndi1, active compounds read low): 0.985
- normalized growth (S. cerevisiae deletion strains, locus YML124C, strain tub3, active compounds read low): 0.929 (active)
- normalized growth (S. cerevisiae deletion strains, locus YMR058W, strain fet3, active compounds read low): 0.996
- normalized growth (S. cerevisiae deletion strains, locus YMR078C, strain ctf18, active compounds read low): 0.929
- normalized growth (S. cerevisiae deletion strains, locus YMR125W, strain sto1, active compounds read low): 1.01
- normalized growth (S. cerevisiae deletion strains, locus YMR129W, active compounds read low): 0.983
- normalized growth (S. cerevisiae deletion strains, locus YMR205C, strain PFK2, active compounds read low): 1.01
- normalized growth (S. cerevisiae deletion strains, locus YMR223W, strain ubp8, active compounds read low): 0.895 (active)
- normalized growth (S. cerevisiae deletion strains, locus YMR231W, strain pep5, active compounds read low): 0.999
- normalized growth (S. cerevisiae deletion strains, locus YMR263W, strain SAP30, active compounds read low): 0.923
- normalized growth (S. cerevisiae deletion strains, locus YMR307W, strain GAS1, active compounds read low): 0.917
- normalized growth (S. cerevisiae deletion strains, locus YNL067W, strain RPL9B, active compounds read low): 0.97
- normalized growth (S. cerevisiae deletion strains, locus YNL071W, strain lat1, active compounds read low): 0.987
- normalized growth (S. cerevisiae deletion strains, locus YNL128W, strain TEP1, active compounds read low): 0.963
- normalized growth (S. cerevisiae deletion strains, locus YNL153C, strain GIM3, active compounds read low): 0.975
- normalized growth (S. cerevisiae deletion strains, locus YNL183C, strain NPR1, active compounds read low): 0.91
- normalized growth (S. cerevisiae deletion strains, locus YNL209W, strain ssb2, active compounds read low): 0.995
- normalized growth (S. cerevisiae deletion strains, locus YNL233W, strain BNI4, active compounds read low): 0.972
- normalized growth (S. cerevisiae deletion strains, locus YNL248C, strain rpa49, active compounds read low): 1.02
- normalized growth (S. cerevisiae deletion strains, locus YNL250W, strain rad50, active compounds read low): 0.943
- normalized growth (S. cerevisiae deletion strains, locus YNL271C, strain bni1, active compounds read low): 0.939
- normalized growth (S. cerevisiae deletion strains, locus YNL298W, strain CLA4, active compounds read low): 0.919
- normalized growth (S. cerevisiae deletion strains, locus YNL307C, strain MCK1, active compounds read low): 0.827 (active)
- normalized growth (S. cerevisiae deletion strains, locus YNL322C, strain KRE1 (second series), active compounds read low): 0.996
- normalized growth (S. cerevisiae deletion strains, locus YNL322C, strain KRE1, active compounds read low): 0.961
- normalized growth (S. cerevisiae deletion strains, locus YNR049C, strain mso1, active compounds read low): 0.991
- normalized growth (S. cerevisiae deletion strains, locus YNR052C, strain pop2, active compounds read low): 0.972
- normalized growth (S. cerevisiae deletion strains, locus YOL006C, strain TOP1, active compounds read low): 0.672
- normalized growth (S. cerevisiae deletion strains, locus YOL012C, strain htz1): 1.84
- normalized growth (S. cerevisiae deletion strains, locus YOL147C, strain pex11, active compounds read low): 0.939
- normalized growth (S. cerevisiae deletion strains, locus YOR001W, strain rrp6, active compounds read low): 0.979
- normalized growth (S. cerevisiae deletion strains, locus YOR061W, strain CKA2, active compounds read low): 0.947
- normalized growth (S. cerevisiae deletion strains, locus YOR069W, strain VPS5, active compounds read low): 0.97
- normalized growth (S. cerevisiae deletion strains, locus YOR070C, strain gyp1, active compounds read low): 0.991
- normalized growth (S. cerevisiae deletion strains, locus YOR080W, strain dia2, active compounds read low): 0.988
- normalized growth (S. cerevisiae deletion strains, locus YOR083W, strain WHI5, active compounds read low): 0.985
- normalized growth (S. cerevisiae deletion strains, locus YOR106W, strain vam3, active compounds read low): 1
- normalized growth (S. cerevisiae deletion strains, locus YOR136W, strain idh2, active compounds read low): 0.956
- normalized growth (S. cerevisiae deletion strains, locus YOR144C, strain elg1, active compounds read low): 0.951
- normalized growth (S. cerevisiae deletion strains, locus YOR184W, strain ser1, active compounds read low): 0.786 (active)
- normalized growth (S. cerevisiae deletion strains, locus YOR231W, strain MKK1, active compounds read low): 0.93
- normalized growth (S. cerevisiae deletion strains, locus YOR265W, strain rbl2, active compounds read low): 0.987
- normalized growth (S. cerevisiae deletion strains, locus YOR270C, strain vph1, active compounds read low): 0.886
- normalized growth (S. cerevisiae deletion strains, locus YOR290C, strain snf2, active compounds read low): 0.977
- normalized growth (S. cerevisiae deletion strains, locus YOR316C, strain cot1, active compounds read low): 0.943
- normalized growth (S. cerevisiae deletion strains, locus YPL051W, strain arl3, active compounds read low): 0.985
- normalized growth (S. cerevisiae deletion strains, locus YPL055C, strain LGE1, active compounds read low): 0.88
- normalized growth (S. cerevisiae deletion strains, locus YPL078C, strain atp4, active compounds read low): 0.981
- normalized growth (S. cerevisiae deletion strains, locus YPL106C, strain sse1, active compounds read low): 0.96
- normalized growth (S. cerevisiae deletion strains, locus YPL240C, strain hsp82, active compounds read low): 0.992
- normalized growth (S. cerevisiae deletion strains, locus YPL241C, strain CIN2, active compounds read low): 0.96
- normalized growth (S. cerevisiae deletion strains, locus YPL256C, strain CLN2, active compounds read low): 0.911
- normalized growth (S. cerevisiae deletion strains, locus YPR119W, strain clb2, active compounds read low): 0.943
- normalized growth (S. cerevisiae deletion strains, locus YPR141C, strain kar3, active compounds read low): 0.924
- normalized growth (S. cerevisiae deletion strains, locus YPR163C, strain tif3, active compounds read low): 0.935
- normalized growth (S. cerevisiae deletion strains, locus YPR167C, strain met16, active compounds read low): 0.941
- normalized growth (S. cerevisiae deletion strains, strain wtn01, active compounds read low): 0.959
- normalized growth (S. cerevisiae strains, strain wild type, active compounds read low): 0.935
